Results on seven sequences are retold here after publication PMC7862700, “An all-to-all approach to the identification of sequence-specific readers for epigenetic DNA modifications on cytosine”.

Test in all cases: DAPPL (digital affinity profiling via proximity ligation, sequencing); 10 mM Tris-HCl pH 7.5, 50 mM NaCl, 1 mM DTT, 4% glycerol, room temperature, 30 min; GST-TFs on glutathione beads, 16-mer random dsDNA library, 0.1% formaldehyde crosslink after washing; high values mean tight binding
What all share (conditions): protein: recombinant; tags: N-terminal GST; dsDNA, one strand shown

One assay has as its target T1, FLI1 (Homo sapiens, UniProt Q01543 1-452).
T1 sequence: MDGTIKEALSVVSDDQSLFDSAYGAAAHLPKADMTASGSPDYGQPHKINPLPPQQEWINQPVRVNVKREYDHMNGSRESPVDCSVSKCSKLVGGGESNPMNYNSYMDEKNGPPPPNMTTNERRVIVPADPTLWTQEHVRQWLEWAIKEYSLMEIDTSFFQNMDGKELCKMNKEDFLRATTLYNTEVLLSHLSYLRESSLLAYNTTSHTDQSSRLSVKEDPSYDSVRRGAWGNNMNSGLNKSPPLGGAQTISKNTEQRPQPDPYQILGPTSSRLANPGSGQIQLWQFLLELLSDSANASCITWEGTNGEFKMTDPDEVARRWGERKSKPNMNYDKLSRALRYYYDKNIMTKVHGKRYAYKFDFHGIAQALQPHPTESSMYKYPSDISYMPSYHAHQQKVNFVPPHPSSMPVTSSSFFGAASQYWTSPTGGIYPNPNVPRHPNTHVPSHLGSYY
In short, it runs like this: (§1)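 Binding signal is given per hexamer as its read frequency for a factor divided by its frequency in the tag-only sample. GST-fused human transcription factors were expressed in yeast, captured on glutathione beads, barcoded with DNA and pooled with that sample, then incubated with 200 nmole of a 16-mer random double-stranded DNA library in Tris/NaCl/DTT/glycerol buffer for 30 min at room temperature. The pools were then washed, crosslinked, proximity-ligated, amplified by PCR and sequenced on an Illumina NextSeq500.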

Another assay deals with T2, ELK1 (Homo sapiens, UniProt P19419 1-428).
T2 sequence: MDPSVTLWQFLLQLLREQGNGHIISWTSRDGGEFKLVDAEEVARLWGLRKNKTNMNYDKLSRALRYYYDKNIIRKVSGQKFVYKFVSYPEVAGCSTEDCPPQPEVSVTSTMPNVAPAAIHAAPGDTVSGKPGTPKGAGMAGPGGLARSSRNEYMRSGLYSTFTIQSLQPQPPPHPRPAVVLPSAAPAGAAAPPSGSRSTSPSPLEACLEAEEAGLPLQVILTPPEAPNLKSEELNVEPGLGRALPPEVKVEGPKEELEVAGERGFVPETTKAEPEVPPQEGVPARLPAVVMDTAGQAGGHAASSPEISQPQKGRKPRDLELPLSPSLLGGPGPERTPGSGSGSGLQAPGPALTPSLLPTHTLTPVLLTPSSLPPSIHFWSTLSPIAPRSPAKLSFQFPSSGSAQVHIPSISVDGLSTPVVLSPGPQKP
In short, it runs like this: as §1

The target in the next assay is T3, GABPA (Homo sapiens, UniProt Q06546 1-454).
T3 sequence: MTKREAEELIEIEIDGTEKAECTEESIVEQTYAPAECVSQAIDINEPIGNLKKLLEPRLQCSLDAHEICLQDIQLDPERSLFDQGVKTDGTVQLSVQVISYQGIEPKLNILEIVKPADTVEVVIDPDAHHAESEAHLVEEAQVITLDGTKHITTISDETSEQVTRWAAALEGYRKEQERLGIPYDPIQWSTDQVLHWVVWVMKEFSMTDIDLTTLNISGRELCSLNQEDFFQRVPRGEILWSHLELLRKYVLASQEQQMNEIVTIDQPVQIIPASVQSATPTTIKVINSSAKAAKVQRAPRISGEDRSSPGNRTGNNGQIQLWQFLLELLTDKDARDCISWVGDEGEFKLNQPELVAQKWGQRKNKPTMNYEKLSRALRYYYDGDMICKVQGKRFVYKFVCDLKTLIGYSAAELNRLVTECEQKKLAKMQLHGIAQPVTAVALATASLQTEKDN
The method, boiled down:
as §1

A further assay deals with T4, ERG (Homo sapiens, UniProt P11308 1-479).
T4 sequence: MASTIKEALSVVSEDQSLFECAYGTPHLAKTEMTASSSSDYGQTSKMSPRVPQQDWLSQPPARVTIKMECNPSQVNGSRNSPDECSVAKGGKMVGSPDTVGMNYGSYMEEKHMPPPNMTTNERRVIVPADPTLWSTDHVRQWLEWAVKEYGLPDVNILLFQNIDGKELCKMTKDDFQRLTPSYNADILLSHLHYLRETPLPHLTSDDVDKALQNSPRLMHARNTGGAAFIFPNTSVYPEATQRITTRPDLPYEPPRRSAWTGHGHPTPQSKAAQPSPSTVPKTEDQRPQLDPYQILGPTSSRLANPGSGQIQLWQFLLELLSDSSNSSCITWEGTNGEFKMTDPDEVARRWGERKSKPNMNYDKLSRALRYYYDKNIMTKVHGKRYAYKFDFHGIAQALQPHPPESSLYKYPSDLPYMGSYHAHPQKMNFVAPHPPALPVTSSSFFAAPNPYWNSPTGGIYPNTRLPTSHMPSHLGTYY
The method, boiled down:
as §1

For a further assay, the target named is ELF1 (Homo sapiens, UniProt P32519 1-619). The method, boiled down: as §1
ELF1, sequence (P32519 whole entry): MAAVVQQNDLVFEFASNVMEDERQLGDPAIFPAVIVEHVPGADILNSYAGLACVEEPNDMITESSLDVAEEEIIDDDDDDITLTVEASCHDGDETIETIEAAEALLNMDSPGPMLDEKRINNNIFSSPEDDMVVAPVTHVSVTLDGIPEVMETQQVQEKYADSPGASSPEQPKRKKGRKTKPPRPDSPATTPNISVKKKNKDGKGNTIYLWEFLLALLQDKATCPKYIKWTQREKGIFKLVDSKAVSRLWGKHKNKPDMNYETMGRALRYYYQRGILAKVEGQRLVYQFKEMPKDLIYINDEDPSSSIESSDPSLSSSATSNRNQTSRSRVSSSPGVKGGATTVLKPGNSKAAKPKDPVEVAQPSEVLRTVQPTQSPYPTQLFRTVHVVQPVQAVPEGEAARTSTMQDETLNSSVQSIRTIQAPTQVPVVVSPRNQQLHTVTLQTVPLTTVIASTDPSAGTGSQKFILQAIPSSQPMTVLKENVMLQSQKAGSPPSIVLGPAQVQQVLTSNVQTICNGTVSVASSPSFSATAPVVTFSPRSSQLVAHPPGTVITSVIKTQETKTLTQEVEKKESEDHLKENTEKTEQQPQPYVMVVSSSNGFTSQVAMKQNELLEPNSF
The next assay concerns the target T5, EHF (Homo sapiens, UniProt Q9NZC4 1-300).
T5 sequence: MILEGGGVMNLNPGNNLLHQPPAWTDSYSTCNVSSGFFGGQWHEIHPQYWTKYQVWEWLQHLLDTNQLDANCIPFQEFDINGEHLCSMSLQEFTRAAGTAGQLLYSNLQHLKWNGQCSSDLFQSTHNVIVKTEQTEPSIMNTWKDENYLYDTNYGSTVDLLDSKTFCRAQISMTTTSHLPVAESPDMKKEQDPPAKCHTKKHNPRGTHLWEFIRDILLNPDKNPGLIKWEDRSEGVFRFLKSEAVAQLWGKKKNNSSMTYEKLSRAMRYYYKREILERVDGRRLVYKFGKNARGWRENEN
In short, it runs like this:
as §1

Another assay concerns the target SPI1 (Homo sapiens, UniProt P17947 1-270). In short, it runs like this:
as §1

Another assay concerns the target SPIB (Homo sapiens, UniProt Q01892 1-262). The method, boiled down: as §1
A further assay addresses T6, ELK3 (Homo sapiens, UniProt P41970 1-407).
T6 sequence: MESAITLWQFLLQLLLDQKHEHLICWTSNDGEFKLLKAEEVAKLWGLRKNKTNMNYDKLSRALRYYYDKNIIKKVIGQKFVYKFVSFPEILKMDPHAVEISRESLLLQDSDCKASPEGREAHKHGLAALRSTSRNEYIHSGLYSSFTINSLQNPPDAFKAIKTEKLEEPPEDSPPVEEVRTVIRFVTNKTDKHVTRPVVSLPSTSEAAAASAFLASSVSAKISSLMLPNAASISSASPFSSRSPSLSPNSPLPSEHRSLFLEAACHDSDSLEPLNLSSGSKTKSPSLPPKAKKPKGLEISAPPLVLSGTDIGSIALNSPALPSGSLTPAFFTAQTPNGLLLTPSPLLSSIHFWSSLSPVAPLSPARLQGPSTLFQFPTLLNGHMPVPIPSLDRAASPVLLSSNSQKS
In short, it runs like this: as §1

SPIB, sequence (Q01892 whole entry): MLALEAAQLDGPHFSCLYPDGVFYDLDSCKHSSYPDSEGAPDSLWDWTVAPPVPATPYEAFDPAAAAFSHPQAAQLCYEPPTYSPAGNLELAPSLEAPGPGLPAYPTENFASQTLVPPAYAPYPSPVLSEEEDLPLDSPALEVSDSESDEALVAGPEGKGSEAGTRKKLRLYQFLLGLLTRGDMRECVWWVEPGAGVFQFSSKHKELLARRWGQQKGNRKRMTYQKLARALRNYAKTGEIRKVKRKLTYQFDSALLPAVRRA

With TCTGAT, the binding signal with FLI1 is 1.15 fold enrichment (6-mer frequency, TF over GST control); in the assay with ELK1 it was 1.21 fold enrichment (6-mer frequency, TF over GST control); with GABPA, 1.29 fold enrichment (6-mer frequency, TF over GST control); with ERG it was 1.1 fold enrichment (6-mer frequency, TF over GST control); in the assay with ELF1, 1.27 fold enrichment (6-mer frequency, TF over GST control); with EHF it was 1.25 fold enrichment (6-mer frequency, TF over GST control). In addition, the binding signal in the assay with SPI1 is 1.11 fold enrichment (6-mer frequency, TF over GST control); with SPIB, 1.31 fold enrichment (6-mer frequency, TF over GST control); in the assay with ELK3 it was 1.14 fold enrichment (6-mer frequency, TF over GST control).
As to ACTATC, the binding signal is 1.15 fold enrichment (6-mer frequency, TF over GST control) with FLI1; 1.13 fold enrichment (6-mer frequency, TF over GST control) with ELK1; 1.17 fold enrichment (6-mer frequency, TF over GST control) with GABPA; 1.11 fold enrichment (6-mer frequency, TF over GST control) in the assay with ERG; 1.12 fold enrichment (6-mer frequency, TF over GST control) with ELF1; 1.14 fold enrichment (6-mer frequency, TF over GST control) with EHF. Besides, the binding signal in the assay with SPI1 is 1.21 fold enrichment (6-mer frequency, TF over GST control); with SPIB, 1.16 fold enrichment (6-mer frequency, TF over GST control); in the assay with ELK3, 1.07 fold enrichment (6-mer frequency, TF over GST control).
Consider TCTTCG, for which the binding signal is 1.45 fold enrichment (6-mer frequency, TF over GST control) in the assay with FLI1; 1.49 fold enrichment (6-mer frequency, TF over GST control) with ELK1; 1.45 fold enrichment (6-mer frequency, TF over GST control) with GABPA; 1.41 fold enrichment (6-mer frequency, TF over GST control) in the assay with ERG; 1.51 fold enrichment (6-mer frequency, TF over GST control) with ELF1; 1.31 fold enrichment (6-mer frequency, TF over GST control) in the assay with EHF. For the same sequence, the binding signal was 1.47 fold enrichment (6-mer frequency, TF over GST control) in the assay with SPI1; 1.57 fold enrichment (6-mer frequency, TF over GST control) with SPIB; 1.49 fold enrichment (6-mer frequency, TF over GST control) with ELK3.
AATACC: the binding signal is 1.25 fold enrichment (6-mer frequency, TF over GST control) with FLI1; 1.09 fold enrichment (6-mer frequency, TF over GST control) with ELK1; 1.09 fold enrichment (6-mer frequency, TF over GST control) with GABPA; 1.21 fold enrichment (6-mer frequency, TF over GST control) in the assay with ERG; 1.19 fold enrichment (6-mer frequency, TF over GST control) with ELF1; 1.19 fold enrichment (6-mer frequency, TF over GST control) with EHF. For the same sequence, the binding signal in the assay with SPI1 is 1.14 fold enrichment (6-mer frequency, TF over GST control); with SPIB, 1.16 fold enrichment (6-mer frequency, TF over GST control); in the assay with ELK3 it was 1.25 fold enrichment (6-mer frequency, TF over GST control).
On to GCTTTA, for which the binding signal was 1.19 fold enrichment (6-mer frequency, TF over GST control) with FLI1; 1.13 fold enrichment (6-mer frequency, TF over GST control) with ELK1; 1.08 fold enrichment (6-mer frequency, TF over GST control) with GABPA; 1.05 fold enrichment (6-mer frequency, TF over GST control) with ERG; 1.09 fold enrichment (6-mer frequency, TF over GST control) with ELF1; 1.09 fold enrichment (6-mer frequency, TF over GST control) in the assay with EHF. Also, the binding signal in the assay with SPI1 was 1.16 fold enrichment (6-mer frequency, TF over GST control); with SPIB it was 1.09 fold enrichment (6-mer frequency, TF over GST control); with ELK3, 1.24 fold enrichment (6-mer frequency, TF over GST control).
As for TGATGG, the binding signal was 1.24 fold enrichment (6-mer frequency, TF over GST control) in the assay with FLI1; 1.27 fold enrichment (6-mer frequency, TF over GST control) with ELK1; 1.29 fold enrichment (6-mer frequency, TF over GST control) in the assay with GABPA; 1.24 fold enrichment (6-mer frequency, TF over GST control) with ERG; 1.24 fold enrichment (6-mer frequency, TF over GST control) with ELF1; 1.31 fold enrichment (6-mer frequency, TF over GST control) in the assay with EHF. For the same sequence, the binding signal with SPI1 was 1.28 fold enrichment (6-mer frequency, TF over GST control); with SPIB it was 1.39 fold enrichment (6-mer frequency, TF over GST control); with ELK3 it was 1.16 fold enrichment (6-mer frequency, TF over GST control).
Turning to TACGTA, the binding signal was 1.41 fold enrichment (6-mer frequency, TF over GST control) with FLI1; 1.36 fold enrichment (6-mer frequency, TF over GST control) with ELK1; 1.31 fold enrichment (6-mer frequency, TF over GST control) in the assay with GABPA; 1.2 fold enrichment (6-mer frequency, TF over GST control) in the assay with ERG; 1.32 fold enrichment (6-mer frequency, TF over GST control) with ELF1; 1.41 fold enrichment (6-mer frequency, TF over GST control) with EHF. Further, the binding signal is 1.35 fold enrichment (6-mer frequency, TF over GST control) with SPI1; 1.15 fold enrichment (6-mer frequency, TF over GST control) with SPIB; 1.37 fold enrichment (6-mer frequency, TF over GST control) in the assay with ELK3.
